We go through 39 molecules from paper PMC9911399, “Two distinct binding modes provide the RNA-binding protein RbFox with extraordinary sequence specificity”.

Positions count from the first letter of the chain named. Over roughly 16,000 sequences, “ka relative to ugcaugu” has its median near 0.0091; the highest 2% begin near 0.032. This is one part of a sample in which the highest values are shown more often than they occur.

T1: RBFOX1 RRM (Homo sapiens, UniProt Q9NWB1 109-208)
T1 sequence: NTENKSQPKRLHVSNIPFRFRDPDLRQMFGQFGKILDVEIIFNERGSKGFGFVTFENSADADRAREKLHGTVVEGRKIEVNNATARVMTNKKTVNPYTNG

B1: UUUCUCU (DNA:RNA)
RNA: GGGAGACCGGAAUUCAGAUUGUCCUUUCUCUUUAAAUCCCGUCGUAGCCACCA
DNA 1: CAATCTGAATTCCGGTCTCCC
DNA 2: TGGTGGCTACGACGGGATT
B2: CAUGAAC (DNA:RNA)
RNA: B1 RNA with U25C, U26A, C28G, U29A, C30A, U31C
DNA 1: CAATCTGAATTCCGGTCTCCC
DNA 2: TGGTGGCTACGACGGGATT
B3: CGAUGUC (DNA:RNA)
RNA: GGGAGACCGGAAUUCAGAUUGUCCCGAUGUCUUAAAUCCCGUCGUAGCCACCA
DNA 1: CAATCTGAATTCCGGTCTCCC
DNA 2: TGGTGGCTACGACGGGATT
B4: CGUGGUC (DNA:RNA)
RNA: B3 RNA with A27U, U28G
DNA 1: CAATCTGAATTCCGGTCTCCC
DNA 2: TGGTGGCTACGACGGGATT
B5: UCUGCGG (DNA:RNA)
RNA: B1 RNA with U26C, C28G, U29C, C30G, U31G
DNA 1: CAATCTGAATTCCGGTCTCCC
DNA 2: TGGTGGCTACGACGGGATT
B6: AAAACGU (DNA:RNA)
RNA: B3 RNA with C25A, G26A, U28A, G29C, U30G, C31U
DNA 1: CAATCTGAATTCCGGTCTCCC
DNA 2: TGGTGGCTACGACGGGATT
B7: AGUCCGC (DNA:RNA)
RNA: B3 RNA with C25A, A27U, U28C, G29C, U30G
DNA 1: CAATCTGAATTCCGGTCTCCC
DNA 2: TGGTGGCTACGACGGGATT
B8: GUUAAUG (DNA:RNA)
RNA: B1 RNA with U25G, C28A, U29A, C30U, U31G
DNA 1: CAATCTGAATTCCGGTCTCCC
DNA 2: TGGTGGCTACGACGGGATT
B9: GAGAUUG (DNA:RNA)
RNA: B3 RNA with C25G, G26A, A27G, U28A, G29U, C31G
DNA 1: CAATCTGAATTCCGGTCTCCC
DNA 2: TGGTGGCTACGACGGGATT
B10: GUGACCG (DNA:RNA)
RNA: B1 RNA with U25G, U27G, C28A, U29C, U31G
DNA 1: CAATCTGAATTCCGGTCTCCC
DNA 2: TGGTGGCTACGACGGGATT
B11: GAGAAUG (DNA:RNA)
RNA: B3 RNA with C25G, G26A, A27G, U28A, G29A, C31G
DNA 1: CAATCTGAATTCCGGTCTCCC
DNA 2: TGGTGGCTACGACGGGATT
B12: GAGACCG (DNA:RNA)
RNA: B1 RNA with U25G, U26A, U27G, C28A, U29C, U31G
DNA 1: CAATCTGAATTCCGGTCTCCC
DNA 2: TGGTGGCTACGACGGGATT
B13: GGGAAUG (DNA:RNA)
RNA: B3 RNA with C25G, A27G, U28A, G29A, C31G
DNA 1: CAATCTGAATTCCGGTCTCCC
DNA 2: TGGTGGCTACGACGGGATT
B14: GGAAAUG (DNA:RNA)
RNA: B3 RNA with C25G, U28A, G29A, C31G
DNA 1: CAATCTGAATTCCGGTCTCCC
DNA 2: TGGTGGCTACGACGGGATT
B15: GUGAAUC (DNA:RNA)
RNA: B3 RNA with C25G, G26U, A27G, U28A, G29A
DNA 1: CAATCTGAATTCCGGTCTCCC
DNA 2: TGGTGGCTACGACGGGATT
B16: GUGAAUG (DNA:RNA)
RNA: B3 RNA with C25G, G26U, A27G, U28A, G29A, C31G
DNA 1: CAATCTGAATTCCGGTCTCCC
DNA 2: TGGTGGCTACGACGGGATT
B17: GCGAAUG (DNA:RNA)
RNA: B3 RNA with C25G, G26C, A27G, U28A, G29A, C31G
DNA 1: CAATCTGAATTCCGGTCTCCC
DNA 2: TGGTGGCTACGACGGGATT
B18: GCGAAUC (DNA:RNA)
RNA: B3 RNA with C25G, G26C, A27G, U28A, G29A
DNA 1: CAATCTGAATTCCGGTCTCCC
DNA 2: TGGTGGCTACGACGGGATT
B19: GCGCGAA (DNA:RNA)
RNA: B3 RNA with C25G, G26C, A27G, U28C, U30A, C31A
DNA 1: CAATCTGAATTCCGGTCTCCC
DNA 2: TGGTGGCTACGACGGGATT
B20: UGACAAG (DNA:RNA)
RNA: B3 RNA with C25U, U28C, G29A, U30A, C31G
DNA 1: CAATCTGAATTCCGGTCTCCC
DNA 2: TGGTGGCTACGACGGGATT
B21: ACGCUGG (DNA:RNA)
RNA: B1 RNA with U25A, U26C, U27G, C30G, U31G
DNA 1: CAATCTGAATTCCGGTCTCCC
DNA 2: TGGTGGCTACGACGGGATT
B22: UGGCAAU (DNA:RNA)
RNA: B1 RNA with U26G, U27G, U29A, C30A
DNA 1: CAATCTGAATTCCGGTCTCCC
DNA 2: TGGTGGCTACGACGGGATT
B23: CACCCCG (DNA:RNA)
RNA: B1 RNA with U25C, U26A, U27C, U29C, U31G
DNA 1: CAATCTGAATTCCGGTCTCCC
DNA 2: TGGTGGCTACGACGGGATT
B24: CUUGCCC (DNA:RNA)
RNA: B1 RNA with U25C, C28G, U29C, U31C
DNA 1: CAATCTGAATTCCGGTCTCCC
DNA 2: TGGTGGCTACGACGGGATT
B25: CAAUCGU (DNA:RNA)
RNA: B3 RNA with G26A, G29C, U30G, C31U
DNA 1: CAATCTGAATTCCGGTCTCCC
DNA 2: TGGTGGCTACGACGGGATT
B26: ACUUACA (DNA:RNA)
RNA: B1 RNA with U25A, U26C, C28U, U29A, U31A
DNA 1: CAATCTGAATTCCGGTCTCCC
DNA 2: TGGTGGCTACGACGGGATT
B27: CACUUGG (DNA:RNA)
RNA: B3 RNA with G26A, A27C, G29U, U30G, C31G
DNA 1: CAATCTGAATTCCGGTCTCCC
DNA 2: TGGTGGCTACGACGGGATT
B28: CGUAAUG (DNA:RNA)
RNA: B3 RNA with A27U, U28A, G29A, C31G
DNA 1: CAATCTGAATTCCGGTCTCCC
DNA 2: TGGTGGCTACGACGGGATT
B29: GUAAAUG (DNA:RNA)
RNA: B3 RNA with C25G, G26U, U28A, G29A, C31G
DNA 1: CAATCTGAATTCCGGTCTCCC
DNA 2: TGGTGGCTACGACGGGATT
B30: AGGAAUG (DNA:RNA)
RNA: B3 RNA with C25A, A27G, U28A, G29A, C31G
DNA 1: CAATCTGAATTCCGGTCTCCC
DNA 2: TGGTGGCTACGACGGGATT
B31: UCGAUUG (DNA:RNA)
RNA: B1 RNA with U26C, U27G, C28A, C30U, U31G
DNA 1: CAATCTGAATTCCGGTCTCCC
DNA 2: TGGTGGCTACGACGGGATT
B32: CGUCCGU (DNA:RNA)
RNA: B1 RNA with U25C, U26G, U29C, C30G
DNA 1: CAATCTGAATTCCGGTCTCCC
DNA 2: TGGTGGCTACGACGGGATT
B33: UCGAAUC (DNA:RNA)
RNA: B3 RNA with C25U, G26C, A27G, U28A, G29A
DNA 1: CAATCTGAATTCCGGTCTCCC
DNA 2: TGGTGGCTACGACGGGATT
B34: AGGAAUC (DNA:RNA)
RNA: B3 RNA with C25A, A27G, U28A, G29A
DNA 1: CAATCTGAATTCCGGTCTCCC
DNA 2: TGGTGGCTACGACGGGATT
B35: GUAAUGU (DNA:RNA)
RNA: B1 RNA with U25G, U27A, C28A, C30G
DNA 1: CAATCTGAATTCCGGTCTCCC
DNA 2: TGGTGGCTACGACGGGATT
B36: CGGAAUG (DNA:RNA)
RNA: B3 RNA with A27G, U28A, G29A, C31G
DNA 1: CAATCTGAATTCCGGTCTCCC
DNA 2: TGGTGGCTACGACGGGATT
B37: GGAAUGU (DNA:RNA)
RNA: B3 RNA with C25G, U28A, G29U, U30G, C31U
DNA 1: CAATCTGAATTCCGGTCTCCC
DNA 2: TGGTGGCTACGACGGGATT
B38: AGGAUUG (DNA:RNA)
RNA: B3 RNA with C25A, A27G, U28A, G29U, C31G
DNA 1: CAATCTGAATTCCGGTCTCCC
DNA 2: TGGTGGCTACGACGGGATT
B39: UCGAAUG (DNA:RNA)
RNA: B3 RNA with C25U, G26C, A27G, U28A, G29A, C31G
DNA 1: CAATCTGAATTCCGGTCTCCC
DNA 2: TGGTGGCTACGACGGGATT

The target of this test is T1, RBFOX1 RRM. Description: EMSA; HiTS-Eq, 1 nM pool, 10 min; buffer printed only for the single-RNA assays: 10 mM Tris pH 7.5, 150 mM NaCl, 3.4 mM EDTA, 0.001% NP-40, 30 C. Particulars: tags: His6 N-terminal (pET28a); label: 5' 32P. In a few lines:
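These values rest on relative association constants, computed from read-count changes of each RNA species versus the control reaction and normalised to the cognate motif. Reads came from free RNA recovered by 8% native PAGE after purified RbFox RRM (wild type or mutant) at increasing concentrations was equilibrated for 10 min in 50 µL with 1 nM of a 5′-radiolabelled pool with 7 randomized nucleotides and DNA-annealed flanks.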
On to B1, for which the binding signal was 0.0126 KA relative to UGCAUGU.

As to B2, the binding signal was 0.00509 KA relative to UGCAUGU.

Take B3: the binding signal was 0.0174 KA relative to UGCAUGU.

For the molecule B4, the binding signal is 0.017 KA relative to UGCAUGU.

As to B5, the binding signal is 0.0178 KA relative to UGCAUGU.

B6: the binding signal is 0.000755 KA relative to UGCAUGU.

In the case of B7, the binding signal is 0.0128 KA relative to UGCAUGU.

With B8, the binding signal was 0.0118 KA relative to UGCAUGU.

For B9, the binding signal is 0.019 KA relative to UGCAUGU.

As for B10, the binding signal is 0.0167 KA relative to UGCAUGU.

Take B11: the binding signal is 0.0321 KA relative to UGCAUGU.

In the case of B12, the binding signal is 0.00974 KA relative to UGCAUGU.

In the case of B13, the binding signal is 0.0951 KA relative to UGCAUGU.

With B14, the binding signal was 0.0124 KA relative to UGCAUGU.

For the molecule B15, the binding signal was 0.0142 KA relative to UGCAUGU.

For B16, the binding signal is 0.0355 KA relative to UGCAUGU.

For the molecule B17, the binding signal was 0.0369 KA relative to UGCAUGU.

B18: the binding signal was 0.0124 KA relative to UGCAUGU.

For B19, the binding signal is 0.0104 KA relative to UGCAUGU.

Consider B20, for which the binding signal was 0.0143 KA relative to UGCAUGU.

Take B21: the binding signal was 0.0175 KA relative to UGCAUGU.

For B22, the binding signal is 0.0132 KA relative to UGCAUGU.

B23: the binding signal was 0.002 KA relative to UGCAUGU.

For the molecule B24, the binding signal is 0.00752 KA relative to UGCAUGU.

For the molecule B25, the binding signal was 0.00595 KA relative to UGCAUGU.

With B26, the binding signal is 0.00166 KA relative to UGCAUGU.

As for B27, the binding signal was 0.0107 KA relative to UGCAUGU.

Turning to B28, the binding signal is 0.0127 KA relative to UGCAUGU.

For the molecule B29, the binding signal was 0.00894 KA relative to UGCAUGU.

On to B30, for which the binding signal is 0.0471 KA relative to UGCAUGU.

In the case of B31, the binding signal is 0.0206 KA relative to UGCAUGU.

For the molecule B32, the binding signal is 0.0125 KA relative to UGCAUGU.

As for B33, the binding signal is 0.0109 KA relative to UGCAUGU.

With B34, the binding signal is 0.0141 KA relative to UGCAUGU.

As to B35, the binding signal was 0.0122 KA relative to UGCAUGU.

B36: the binding signal is 0.0596 KA relative to UGCAUGU.

Turning to B37, the binding signal is 0.0563 KA relative to UGCAUGU.

Turning to B38, the binding signal is 0.0293 KA relative to UGCAUGU.

B39: the binding signal was 0.0323 KA relative to UGCAUGU.
